This is an account of results in PubChem BioAssay (Tox21).

Values joined by “and” are separate entries in the source; they are usually repeats but may differ in a detail not shown here. Equal entries are not always repeated. Values without a mark were called inactive. Results filed as inconclusive are left out. Active and inactive are the calls of the source. Unless noted, calls come from the whole dose curve; as a rule, active = well fitted curve in the direction sought with a large enough effect in the repeat runs; inconclusive = weak or mixed curves; inactive = no such curve, though single readings can be large; an effect the other way counts as inactive or inconclusive.

Assay [1] is described as follows: qHTS assay to identify small molecule agonists of H2AX (AID 1224845; active = well fitted activation curve with a large enough effect in the signal ratio in the repeat runs, not every such curve was filed as active; the % refers to the signal ratio). A digest of the protocol:
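Wild-type CHO-K1 cells, plated overnight, exposed 3hr at 37C to 15 concentrations (0.76% DMSO final). Lysed, then HTRF anti-pH2AX (S139) cryptate and anti-H2AX-d2 antibodies, 24 hr room temperature; 665/620 nm emission read.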
Background: qHTS replaces the single test concentration by a dilution series.

Assay [2] is described as follows: qHTS assay to identify small molecule agonists of the hypoxia (HIF-1) signaling pathway (AID 1224846; active = well fitted activation curve with a large enough effect in the signal ratio in the repeat runs, not every such curve was filed as active; the % refers to the signal ratio). In short, it runs like this:
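Hypoxia-pathway activation was scored as increased beta-lactamase from an HRE-controlled reporter in ME-180 cells; plated at 2,000 cells per well with 0.5% dialyzed FBS, they were exposed 17 hrs to compounds and then given CCF4-AM.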

A short description of assay [3]: qHTS assay to identify small molecule agonists of H2AX - cell viability counter screen (AID 1224847; calls by dose curve; note: nearly all actives have a fitted effect of over 30% in size; note: potency is the fitted concentration of half-maximal effect). In short, it runs like this: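 CHO-K1 cells plated overnight at 37C, then exposed 3 h at 37C to compounds at 15 concentrations (0.76% DMSO final). Viability by CellTiter-Glo luminescence after 30 min at room temperature.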
Assay [4] is described as follows: qHTS RealTime-Glo MT Cell Viability Assay in HEK293 cells - 32 hour (AID 1224868). Note: nearly all actives have a fitted effect of over 50% in size. Note: potency is the fitted concentration of half-maximal effect. A digest of the protocol: (§1)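 Luminescence generated by NanoLuc from substrate produced by living HEK293 cells served as the viability signal. Each value reflects the reading at its stated time point during continuous 40 h compound exposure at 37 C.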
A short description of assay [5]: A CellTox Green Cytotoxicity Assay to monitor cytotoxicity in HEK293 cells - 0 hour (AID 1224869). Note: nearly all actives have a fitted effect of over 50% in size. A digest of the protocol: (§2)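 Seeding of HEK293 cells together with cytotoxicity dye preceded a 5 h incubation at 37 C/5% CO2. Test compounds in DMSO were then added and fluorescence monitored across 40 h.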
A short description of assay [6]: A CellTox Green Cytotoxicity Assay to monitor cytotoxicity in HEK293 cells - 40 hour (AID 1224871). Note: nearly all actives have a fitted effect of over 45% in size. Note: potency is the fitted concentration of half-maximal effect. In short, it runs like this:
as §2

Assay [7] can be described thus: qHTS RealTime-Glo MT Cell Viability Assay in HEK293 cells - 16 hour (AID 1224872). Note: nearly all actives have a fitted effect of over 50% in size. Note: potency is the fitted concentration of half-maximal effect. In short, it runs like this: as §1
Assay [8] in a line: qHTS RealTime-Glo MT Cell Viability Assay in HEK293 cells - 40 hour (AID 1224874). Note: nearly all actives have a fitted effect of over 50% in size. Note: potency is the fitted concentration of half-maximal effect. The conditions noted are these: RealTime-Glo luminescence; max response: stronger effect = lower value. A digest of the protocol: (§3)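 Tox21 screen in HEK293 using RealTime-Glo MT chemistry, with cells and reagent co-dispensed. Luminescence proportional to viable cell number was captured at intervals during 40 h compound exposure at 37 C.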

Assay [9] can be described thus: A CellTox Green Cytotoxicity Assay to monitor cytotoxicity in HEK293 cells - 24 hour (AID 1224875). Note: nearly all actives have a fitted effect of over 45% in size. Note: potency is the fitted concentration of half-maximal effect. A digest of the protocol: as §2
Assay [10] is described as follows: A CellTox Green Cytotoxicity Assay to monitor cytotoxicity in HepG2 cells - 16 hour (AID 1224876). Note: nearly all actives have a fitted effect of over 45% in size. Note: potency is the fitted concentration of half-maximal effect. A digest of the protocol: (§4)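 Nonlytic assay: viable cells exclude the dye, so fluorescence scales with cell death. HepG2 at 600 cells/well, compounds added after 5 h, signal read across 40 h.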
The nature of assay [11]: A CellTox Green Cytotoxicity Assay to monitor cytotoxicity in HepG2 cells - 24 hour (AID 1224878). Note: nearly all actives have a fitted effect of over 45% in size. Note: potency is the fitted concentration of half-maximal effect. In short, it runs like this: as §4
Assay [12] can be described thus: qHTS RealTime-Glo MT Cell Viability Assay in HEK293 cells - 0 hour (AID 1224880). Note: nearly all actives have a fitted effect of over 45% in size. Note: potency is the fitted concentration of half-maximal effect. A digest of the protocol: as §3
A short description of assay [13]: qHTS assay to identify small molecule agonists of the hypoxia (HIF-1) signaling pathway - cell viability counter screen (AID 1224844; calls by dose curve; note: nearly all actives have a fitted effect of over 50% in size; note: potency is the fitted concentration of half-maximal effect). In short, it runs like this:
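Multiplexed with the HRE beta-lactamase assay, this viability read used CellTiter-Glo luminescence (30 min, RT) on HRE-bla ME-180 cells treated 17 hrs with compounds in 0.5% dialyzed FBS medium.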

Assay [14] is described as follows: qHTS assay to identify small molecule agonists of the estrogen related receptor (ERR) signaling pathway from Tox21 library (AID 1224849; calls by dose curve; note: nearly all actives have a fitted effect of over 15% in size). The settings on record: ERR reporter cell line, ONE-Glo luciferase, 18 h; at 92.4 µM (top of the series) unless noted. In short, it runs like this:
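Six hours post-seeding at 37 C/5% CO2, ERR cells receive DMSO-solubilised compounds; after 18 h at 37 C, ONE-Glo reagent is applied and luminescence recorded.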

Assay [15] in a line: qHTS RealTime-Glo MT Cell Viability Assay in HepG2 cells - 40 hour (AID 1224870). Note: nearly all actives have a fitted effect of over 50% in size. Note: potency is the fitted concentration of half-maximal effect. A digest of the protocol: (§5)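 HepG2 cells (600/well) mixed with RealTime-Glo MT reagent, settled 5 h at 37 C/5% CO2 before compound addition. Nonlytic NanoLuc luminescence from viable-cell prosubstrate reduction read repeatedly during 40 h treatment at 37 C.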
Assay [16] in a line: qHTS RealTime-Glo MT Cell Viability Assay in HepG2 cells - 32 hour (AID 1224877). Note: nearly all actives have a fitted effect of over 55% in size. Note: potency is the fitted concentration of half-maximal effect. A digest of the protocol: (§6)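 Tox21 10K library screened in qHTS format on HepG2 cells carrying RealTime-Glo reagents. Compounds were added after a 5 h preincubation, and the luminescent signal from continuous culture was measured repeatedly during 40 h treatment.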
Assay [17] in a line: A CellTox Green Cytotoxicity Assay to monitor cytotoxicity in HepG2 cells - 40 hour (AID 1224879). Note: nearly all actives have a fitted effect of over 40% in size. Note: potency is the fitted concentration of half-maximal effect. In short, it runs like this:
as §4

Assay [18] is described as follows: qHTS assay to identify small molecule antagonists of the estrogen related receptor (ERR) signaling pathway from Tox21 library (AID 1224848). Note: nearly all actives have a fitted effect of over 50% in size. In short, it runs like this:
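Luminescent reporter read-out (ONE-Glo) from NTP's ERR cell line after 18 h treatment at 37 C with DMSO-dissolved Tox21 compounds; cells pre-plated 6 h beforehand at 2,000 per well.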

A short description of assay [19]: qHTS RealTime-Glo MT Cell Viability Assay in HepG2 cells - 24 hour (AID 1224867). Note: nearly all actives have a fitted effect of over 50% in size. Note: potency is the fitted concentration of half-maximal effect. In short, it runs like this: as §6
Assay [20] in a line: qHTS RealTime-Glo MT Cell Viability Assay in HepG2 cells - 8 hour (AID 1224873). Note: nearly all actives have a fitted effect of over 55% in size. Note: potency is the fitted concentration of half-maximal effect. In short, it runs like this: as §5
% is set by controls: 0 for no effect and ±100 for the full control effect.

As to `O=S1(=O)OCC2C(CO1)C1(Cl)C(Cl)=C(Cl)C2(Cl)C1(Cl)Cl` (stereo not drawn), the Potency entry in assay [1], in assay [2], in assay [3], in assay [5], in assay [9] and in assay [10] was “inactive” throughout. The Potency entry in assay [11] and in assay [12] was “inactive” in each case. Further, the Potency in assay [4] was 21.9 µM (active); in assay [6] it was 49 µM (active); in [7], 19.5 µM (active); in assay [8], 21.9 µM (active).
Take `Oc1ccc([C@H]2CNCc3c2ccc(O)c3O)cc1O`: the Potency entry in assay [13], in [3], in [4], in [5], in assay [15] and in [16] was “inactive” in each case. The Potency result in [12] is “inactive”. For the same compound, in [14], the activity change, positive = activation is -4.81% [at 42.5 µM]. Besides, the max response in assay [8] was -21.9%. Further, the Potency in assay [9] was 26.8 µM (active); in [10], 23.9 µM (active); in assay [11], 26.8 µM (active); in assay [17] it was 26.8 µM (active).
As to `CCN(CC)Cc1nccn1-c1ccc([N+](=O)[O-])cc1C(=O)c1ccccc1Cl`, the Potency result in [1], in assay [2], in assay [3], in assay [18], in assay [19] and in assay [4] was “inactive” in each case. For the same compound, the Potency result in assay [5], in assay [15], in [6], in [7], in assay [20] and in [9] was “inactive” throughout. Besides, the Potency result in assay [10], in assay [16], in assay [11], in assay [17] and in assay [12] was “inactive” throughout. For the same compound, the activity change, positive = activation in assay [14] is -10.7% [at 42.5 µM]. Besides, in [8], the max response was -11.1%.
With `O=C(Cl)c1ccccc1F`, the Potency result in assay [1], in assay [2], in assay [3], in assay [19], in [4] and in assay [5] was “inactive” in each case. Further, the Potency entry in assay [15], in assay [6], in [7], in assay [20], in assay [9] and in assay [10] was “inactive” in each case. Further, the Potency result in assay [16], in [17] and in assay [12] was “inactive” in each case. For the same compound, the max response in assay [8] was -0.0017%.
`Nc1nc(N)nc(Cl)n1`: the Potency entry in assay [1], in [2], in assay [3], in assay [19], in assay [4] and in assay [5] was “inactive” in each case. Moreover, the Potency result in [15], in [6], in [7], in assay [20], in assay [9] and in assay [10] was “inactive” each time. Further, the Potency entry in assay [16], in [17] and in assay [12] was “inactive” each time. In assay [8], the max response is 1.73%.
With `Cc1cccc(Cc2cnc[nH]2)c1C`, the Potency result in assay [13], in [3], in assay [19], in assay [4], in [5] and in assay [15] was “inactive” throughout. In addition, the Potency entry in assay [6], in assay [7], in [20], in assay [9], in [16] and in assay [12] was “inactive” in each case. Also, the max response in assay [8] is -0.68%.
Consider `N#CC(C#N)=NNc1cccc(Cl)c1`, for which the Potency in assay [13] was 3.09 µM (active); in assay [19], 19.5 µM (active); in assay [4] it was 4.9 µM (active); in [15], 19.5 µM (active); in assay [6], 49 µM (active); in assay [8] it was 5.49 µM (active). Further, the Potency was 21.9 µM (active) in [16], 24.5 µM (active) in assay [11], 12.3 µM (active) in [17] and 38.9 µM (active) in assay [12]. Also, the activity change, positive = activation in [14] is -57.7%. In addition, the Potency entry in assay [5], in [20] and in assay [9] was “inactive” throughout.
In the case of `O=C(N[C@@H]1N=C(c2ccccc2F)c2cccc3c2N(CC3)C1=O)c1cc2ccccc2[nH]1`, the Potency result in [13], in assay [3], in [4], in assay [7] and in assay [12] was “inactive” throughout. The Potency in [6] is 6.01 µM (active); in assay [9], 5.35 µM (active); in assay [10], 21.3 µM (active); in [11], 21.3 µM (active); in assay [17], 9.52 µM (active). In addition, the max response in assay [8] is -2.71%.
Consider `CC(Cc1ccc(OCC(=O)O)cc1)NCC(O)c1csc(C(F)(F)F)n1` (stereo not drawn), for which the Potency result in assay [1], in assay [2], in assay [3], in assay [18], in [19] and in assay [4] was “inactive” throughout. The Potency result in [5], in assay [15], in [6], in assay [20], in [9] and in assay [10] was “inactive” in each case. Further, the Potency entry in [16], in [11], in [17] and in assay [12] was “inactive” in each case. Further, the activity change, positive = activation in [14] is 13.9%. Moreover, the max response in [8] was -5.31%.
Turning to `CN(C)C(=S)SSC(=S)N(C)C`, the Potency in assay [13] is 171 nM (active) and 347 nM (active); in assay [3], 49.8 µM (active) and 89.8 µM (active) and 49.2 µM (active); in assay [19] it was 54.2 µM (active) and 436 nM (active) and 379 nM (active); in [4], 242 nM (active) and 245 nM (active); in assay [15], 54.2 µM (active) and 219 nM (active) and 169 nM (active); in assay [6], 216 nM (active) and 195 nM (active) and 239 nM (active). In addition, the Potency in [7] was 384 nM (active) and 692 nM (active); in assay [20], 48.3 µM (active) and 24.5 µM (active) and 3.01 µM (active); in [8], 216 nM (active) and 219 nM (active) and 9.52 µM (active); in [9], 27.2 µM (active) and 27.5 µM (active); in [10], 21.9 µM (active); in assay [16], 54.2 µM (active) and 245 nM (active) and 169 nM (active). Moreover, the Potency in [11] was 436 nM (active) and 21.3 µM (active); in assay [17] it was 216 nM (active) and 275 nM (active) and 134 nM (active). Also, the Potency result in assay [5] and in assay [12] was “inactive” in each case.
